This is an account of results in PubChem BioAssay (Tox21).

Molecules are shown by their SMILES. Where “and” joins values, the source holds several entries; their conditions need not be identical. Equal values may be shown once. A number with no mark means an inactive call. Inconclusive results are not listed. Calls of active or inactive are those of the source. Unless noted, the call rests on the fitted dose curve; in most records, active means well fitted curve in the direction sought with a large enough effect in the repeat runs; inconclusive means weak or mixed curves; inactive means no such curve, though single readings can be large; an effect the other way counts as inactive or inconclusive.

A short description of test [1]: qHTS assay for small molecule agonists of the p53 signaling pathway - cell viability (AID 651633; calls by dose curve; further: nearly all actives have a fitted effect of over 30% in size; further: potency means the concentration at half of the fitted maximal effect). The method in brief: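 p53RE-bla cells, seeded at 4,000 per well and rested 5 h at 37 C/5% CO2, received compounds in DMSO for 16 h at 37 C. CellTiter-Glo was then added, and luminescence was read after 30 min at room temperature to gauge cytotoxicity.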
Test [2] in a line: qHTS assay for small molecules that induce genotoxicity in human embryonic kidney cells expressing luciferase-tagged ATAD5 - cell viability (AID 651634; calls by dose curve; further: nearly all actives have a fitted effect of over 25% in size; further: potency means the concentration at half of the fitted maximal effect). The method in brief: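 Seeding of 2,000 HEK293T ATAD5-luciferase cells per well preceded pin-tool compound transfer. Plates sat 15.5 hr at 37C under 5% CO2, then fluorescence was read after 30 min with CellTiter-Fluor.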
The nature of test [3]: qHTS assay for small molecule disruptors of the mitochondrial membrane potential - cell viability (AID 720634; calls by dose curve;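 further: human HepG2 liver cancer cells; nearly all actives have a fitted effect of over 20% in size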). The method, boiled down:
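Measuring cytotoxicity alongside mitochondrial potential, the screen quantified ATP by luminescence in HepG2 cells after 1 hr compound incubation and a 30 min room-temperature CellTiter-Glo step.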

A short description of test [4]: qHTS assay for small molecule disruptors of the mitochondrial membrane potential (AID 720635). Further: potency means the concentration at half of the fitted maximal effect. The method in brief:
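HepG2 cells (2,000/well) attached overnight at 37C, then took compound for 1 hr at 37C, 5% CO2. Mito-MPS dye was added for 30 min; fluorescence was read at 490/535 nm (monomers) and 540/590 nm (aggregates).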

Test [5] is described as follows: qHTS assay to test for compound auto fluorescence at 590 nm (red) in HepG2 cells (AID 720674). The method, boiled down: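 Rose Bengal sodium served as the red fluorophore standard. HepG2 monolayers (overnight attachment, MEM with 10% FBS) were exposed to test compounds for 1 hr at 37 C and read at Ex 540/Em 590 nm.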
(Quantitative high-throughput screening tests each substance at several concentrations.)

The nature of test [6]: qHTS assay to test for compound auto fluorescence at 535 nm (green) in HepG2 cells (AID 720675).
Test [7] in a line: qHTS assay to test for compound auto fluorescence at 460 nm (blue) in HEK293 cells (AID 720678). The method in brief: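 Blue read-out at excitation 405 nm and emission 460 nm follows overnight compound exposure of HEK293 cells at 37C in 5% CO2. Activity is given as auto fluorescence equivalency to triamterene.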
Test [8] can be described thus: qHTS assay to test for compound auto fluorescence at 590 nm (red) in HEK293 cells (AID 720679). The method in brief: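 Red channel, Ex/Em 540/590nm; signal expressed as equivalency to Rose Bengal sodium. HEK293, 2,000 cells/well, 10% dialyzed FBS; 23 nL compound pinned after 4-5 hr attachment; overnight 37C/5% CO2 before reading.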
A short description of test [9]: qHTS assay to test for compound auto fluorescence at 535 nm (green) in HEK293 cells (AID 720680).
Test [10] is described as follows: qHTS assay to test for compound auto fluorescence at 460 nm (blue) in HEK293 cell free culture (AID 720681). The method in brief:
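Test compounds were pinned into cell-free culture medium (DMEM with 10% FBS) and fluorescence was read directly at Ex/Em 405/460 nm. Signals were expressed as fluorescence equivalents of triamterene, with DMSO vehicle as control.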

A short description of test [11]: qHTS assay to test for compound auto fluorescence at 535 nm (green) in HEK293 cell free culture (AID 720682). The method, boiled down: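 Intrinsic compound fluorescence is measured in culture medium containing 10% FBS, with excitation at 485 nm and detection at 535 nm, referenced to fluorescein.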
The nature of test [12]: qHTS assay to test for compound auto fluorescence at 590 nm (red) in HEK293 cell free culture (AID 720683). The method, boiled down:
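Tox21 10K library compounds were pinned into cell-free DMEM with 10% FBS and fluorescence was read at excitation 540 nm. Activity is expressed as Rose Bengal sodium equivalency.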

A short description of test [13]: qHTS assay to test for compound auto fluorescence at 590 nm (red) in HepG2 cell free culture (AID 720684). The method in brief:
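Measured in medium alone (MEM containing 10% FBS) following pintool addition of compound; emission at 590 nm with 540 nm excitation, referenced to Rose Bengal sodium.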

Test [14] in a line: qHTS assay to test for compound auto fluorescence at 460 nm (blue) in HepG2 cell free culture (AID 720685). The method, boiled down:
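Compound (23 nL) or DMSO pinned into cell-free MEM with 10% FBS; blue fluorescence read at 405/460 nm excitation/emission, expressed as auto-fluorescence equivalency to triamterene.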

Test [15] can be described thus: qHTS assay to test for compound auto fluorescence at 535 nm (green) in HepG2 cell free culture (AID 720686).
Test [16] is described as follows: qHTS assay to test for compound auto fluorescence at 460 nm (blue) in HepG2 cells (AID 720687). The method in brief: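 Cells (2,000/well in MEM with 10% FBS) attached overnight at 37 C, then were exposed to compound or DMSO for 1 hr at 37 C, 5% CO2. Fluorescence read at Ex/Em 405/460 nm, expressed as triamterene-equivalent signal.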
In test [17] the target is Glucocorticoid receptor (Homo sapiens) (UniProt P04150). In words: qHTS assay to identify small molecule agonists of the glucocorticoid receptor (GR) signaling pathway (AID 720691; active means well fitted activation curve with a large enough effect in the signal ratio in the repeat runs, not every such curve was filed as active; the % refers to the signal ratio). To be noted: GR-bla HeLa, beta-lactamase reporter ratio, 18 h; activation: at 62.4 µM (top of the series). The method in brief: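 Reporter read-out: fluorescence intensity following 2 h room-temperature LiveBLAzer B/G FRET substrate loading. Prior step: GR-bla HeLa cells held 4 h, then treated 18 h at 37 C.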

Test [18] is described as follows: qHTS assay for small molecules that induce genotoxicity in human embryonic kidney cells expressing luciferase-tagged ATAD5 (AID 651632). Further: nearly all actives have a fitted effect of over 15% in size. Further: potency means the concentration at half of the fitted maximal effect. The method in brief: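 Reporter cells (HEK293T) express luciferase-tagged ATAD5, a protein that accumulates after DNA damage. Treat 16 hr at 37C/5% CO2, add Amplite, wait 30 min at RT, and read luminescence.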
On the % scale 0 is the no-effect control and ±100 the full control effect.

Sequence of Glucocorticoid receptor (Homo sapiens) (P04150 whole entry, looked up): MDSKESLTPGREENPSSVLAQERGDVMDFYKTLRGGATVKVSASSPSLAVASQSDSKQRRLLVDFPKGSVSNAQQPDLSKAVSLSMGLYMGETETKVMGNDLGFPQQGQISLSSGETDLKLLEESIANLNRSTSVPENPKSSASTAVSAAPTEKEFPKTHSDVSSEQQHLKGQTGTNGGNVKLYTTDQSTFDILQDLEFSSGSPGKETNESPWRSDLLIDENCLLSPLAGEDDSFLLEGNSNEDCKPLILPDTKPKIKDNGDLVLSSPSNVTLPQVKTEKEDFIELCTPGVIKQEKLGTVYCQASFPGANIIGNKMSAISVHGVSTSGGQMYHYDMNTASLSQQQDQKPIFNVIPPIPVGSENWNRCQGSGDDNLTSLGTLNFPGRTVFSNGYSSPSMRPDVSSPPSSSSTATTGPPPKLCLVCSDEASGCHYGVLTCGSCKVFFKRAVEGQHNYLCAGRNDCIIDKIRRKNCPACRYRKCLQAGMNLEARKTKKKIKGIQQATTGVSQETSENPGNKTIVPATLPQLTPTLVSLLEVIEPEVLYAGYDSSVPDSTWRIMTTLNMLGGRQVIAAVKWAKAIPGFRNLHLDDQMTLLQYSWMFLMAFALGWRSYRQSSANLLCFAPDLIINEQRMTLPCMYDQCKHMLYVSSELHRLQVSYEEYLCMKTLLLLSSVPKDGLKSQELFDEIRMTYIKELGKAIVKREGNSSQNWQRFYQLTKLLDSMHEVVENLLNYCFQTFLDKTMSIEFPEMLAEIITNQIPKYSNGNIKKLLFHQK

In the case of `C[C@H]1O[C@@H](O[C@H]2[C@@H](O)C[C@H](O[C@H]3[C@@H](O)C[C@H](O[C@H]4CC[C@@]5(C)[C@H](CC[C@@H]6[C@@H]5C[C@@H](O)[C@]5(C)[C@@H](C7=CC(=O)OC7)CC[C@]65O)C4)O[C@@H]3C)O[C@@H]2C)C[C@H](O)[C@@H]1O`, the Potency was 94.4 nM (active) and 13.7 nM (active) and 30.3 nM (active) in test [1]; 168 nM (active) and 48.6 nM (active) and 42.8 nM (active) in test [2]; 298 nM (active) and 1.37 µM (active) and 604 nM (active) in test [4]. Besides, the Potency result in [3], in test [5], in test [6], in test [7], in test [8] and in test [9] was “inactive” throughout. Besides, the Potency entry in test [10], in test [11], in [12], in test [13], in [14] and in test [15] was “inactive” in each case. The Potency result in [16] and in test [17] was “inactive” each time.
As to `NC1(c2ccc(-c3nc4ccn5c(=O)[nH]nc5c4cc3-c3ccccc3)cc2)CCC1`, the Potency entry in test [18], in test [3], in test [5], in test [7], in test [8] and in test [9] was “inactive” in each case. Also, the Potency result in [10], in [11], in [12], in [13], in [15] and in [16] was “inactive” in each case. In addition, the Potency entry in [17] is “inactive”.
With `O=C(Oc1ccccc1)c1cccc(C(=O)Oc2ccccc2)c1`, the Potency was 3.86 µM (active) in [18] and 32.3 µM (active) in test [4]. The Potency entry in test [2], in test [5], in [6], in test [7], in test [8] and in [9] was “inactive” throughout. For the same molecule, the Potency result in [10], in [11], in test [13], in test [14], in [15] and in test [16] was “inactive” throughout.
Regarding `NC(=O)c1nc(-c2cccc(-c3cc(F)ccc3OCC(F)(F)C(F)(F)F)c2)n[nH]1`, the Potency result in test [18], in [5], in test [6], in [7], in [8] and in test [10] was “inactive” each time. The Potency result in [11], in test [12], in [13], in [14], in test [15] and in [16] was “inactive” each time.
Take `CCCCOc1ccc(C(=O)CCN2CCCCC2)cc1`: the Potency entry in [2], in test [3], in test [4] and in test [17] was “inactive” in each case. The fluorescence, relative to Rose Bengal in test [5] was 0.0479% [at 18.6 µM]. For the same molecule, the fluorescence, % of fluorescein control in test [6] was 0.0117% [at 18.6 µM]; in [15], 0.0663% [at 18.6 µM]. Further, the fluorescence, % of triamterene in [7] is 0.101% [at 18.6 µM]. For the same molecule, the fluorescence, % of fluorescent control in test [8] is -0.0275% [at 18.6 µM]; in test [10], 0.0618% [at 18.6 µM]; in test [12] it was -0.0248% [at 18.6 µM]; in [16] it was -0.165% [at 18.6 µM]. Also, in test [9], the fluorescence, % of fluorescein was 0.0036% [at 18.6 µM]. Also, the activity change in [11] is -0.0432% [at 18.6 µM, active compounds read high].
In the case of `Oc1ccc(-c2ccc(O)cc2)cc1`, the Potency entry in test [2], in test [3], in [5], in test [6], in test [7] and in test [8] was “inactive” each time. Besides, the Potency result in [9], in [10], in test [11], in test [12], in test [13] and in test [14] was “inactive” each time. Moreover, the Potency result in [15], in test [16] and in [17] was “inactive” each time.
`S=C(SSSSSSC(=S)N1CCCCC1)N1CCCCC1`: the Potency result in test [1] and in test [3] was “inactive” in each case. Also, the fluorescence, relative to Rose Bengal in [5] was -0.0183% [at 18.6 µM]. Also, the figures for the fluorescence, % of fluorescein control in test [6] and in [15] were -0.0182% [at 18.6 µM] and -0.0879% [at 18.6 µM], respectively. The fluorescence, % of triamterene in [7] is 0.0298% [at 18.6 µM]. The fluorescence, % of fluorescent control was 0.199% [at 18.6 µM] in test [8]; -0.263% [at 18.6 µM] in [10]; 0.0303% [at 18.6 µM] in test [12]; -0.225% [at 18.6 µM] in [14]; 0.0837% [at 18.6 µM] in test [16]. In addition, the fluorescence, % of fluorescein in test [9] is -0.141% [at 18.6 µM]. Besides, the activity change in [11] is -0.0539% [at 18.6 µM, active compounds read high]. Further, the fluorescence, % of Rose Bengal in [13] was -0.0342% [at 18.6 µM].
